Records with an inconclusive call do not appear. Unmarked numbers belong to inactive results. Active and inactive are the calls of the source. Calls come from the whole dose curve; as a rule, active = well fitted inhibition curve with a large enough effect; inconclusive = small, poorly fitted or top-dose-only effect; inactive = no such curve, though single readings can be large or run the other way.
The compounds below were run against N-terminal Xaa-Pro-Lys N-methyltransferase 1 (Homo sapiens) (UniProt Q9BV86) (assay: qHTS Assay for Inhibitors of N-terminal methyltransferase 1 (NTMT1): LOPAC validation of the NTMT1 SAHH-coupled ThioGlo3 Assay (AID 1347143;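 note: SAH from peptide methylation measured as thiol fluorescence via SAHH coupling and ThioGlo3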; for activity change, negative = inhibition: % is set by controls: 0 for no effect and ±100 for the full control effect)). Conditions: recombinant NTMT1, SAHH-coupled ThioGlo3 fluorescence; series mostly up to 114 µM; activity change, negative = inhibition: at the top concentration.
N-terminal Xaa-Pro-Lys N-methyltransferase 1 (Homo sapiens), sequence (Q9BV86 whole entry, looked up): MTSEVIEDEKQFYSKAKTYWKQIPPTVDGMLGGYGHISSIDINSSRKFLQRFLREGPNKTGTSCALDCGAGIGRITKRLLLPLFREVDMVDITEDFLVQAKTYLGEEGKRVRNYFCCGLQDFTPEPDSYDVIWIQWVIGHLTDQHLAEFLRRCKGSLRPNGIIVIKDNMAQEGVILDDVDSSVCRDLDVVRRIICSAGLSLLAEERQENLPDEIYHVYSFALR
Summary of the method: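 Recombinant human NTMT1 (125nM) was pre-incubated 1 min at room temperature with compounds over a concentration range, then a mix of 100uM SAM, 10uM SAHH and 15uM ThioGlo3 (concentrations in added reagent) was added. ThioGlo3 fluorescence (ex 340/em 450nm) after 30 min was normalized to the initial reading.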
Note: nearly all actives have a fitted effect of over 70% in size.
Potency is the fitted concentration of half-maximal effect.

| Compound | activity change, negative = inhibition | Potency |
| --- | --- | --- |
| O=C1NCN(c2ccccc2)C12CCN(CC1COc3ccccc3O1)CC2 (stereo unspecified) | -15.9% |  |
| CC(CCc1ccccc1)NC(C)C(O)c1ccc(O)cc1 (stereo unspecified) | -13.1% |  |
| COc1ccccc1N1CCNCC1 | -22.4% |  |
| CC(=O)[C@H]1CC[C@H]2[C@@H]3CC[C@H]4C[C@](C)(O)CC[C@]4(C)[C@H]3CC[C@]12C | -7.81% |  |
| CCC1(C2=NCCN2)Cc2ccccc2O1 (stereo unspecified) | -6.88% |  |
| NN=C(N)N |  | inactive |
| NCC(O)c1ccc(O)cc1 (stereo unspecified) | -5.11% |  |
| Cc1cccc(C)c1NC1=NCCCS1 | -17.4% |  |
| CC[N+](CC)(CC)CC | -7.2% |  |
| N#CC(C#N)=Cc1ccc(O)c(O)c1 |  | 56.2 µM (active) |
| Nc1ccncc1 | 1.59% |  |
| CCCN1CCC[C@@H]2Cc3[nH]ncc3C[C@H]21 | -18.4% |  |
| c1ccc2c(c1)OCC(C1=NCCN1)O2 (stereo unspecified) |  | 56.2 µM (active) |
| CNCC(O)c1ccc(O)cc1 (stereo unspecified) | -11% |  |
| c1ccc(C2CC2)c(OCC2=NCCN2)c1 | -18.1% |  |
| O=c1[nH]c2ccccc2n1C1CCN(CCCC(c2ccc(F)cc2)c2ccc(F)cc2)CC1 | -17.3% |  |
| CC[C@@H](CO)NC(=O)[C@@H]1C=C2c3cccc4c3c(cn4C)C[C@H]2N(C)C1 |  | 56.2 µM (active) |

The compounds below were run against Furin (Homo sapiens) (UniProt P09958) (assay: Furin counterscreen qHTS for Zika virus inhibitors (AID 1347149)). Conditions: furin enzymatic counterscreen, fluorogenic substrate; series mostly up to 57.5 µM; activity change, negative = inhibition: at the top concentration.
Furin (Homo sapiens), sequence (P09958 whole entry, looked up): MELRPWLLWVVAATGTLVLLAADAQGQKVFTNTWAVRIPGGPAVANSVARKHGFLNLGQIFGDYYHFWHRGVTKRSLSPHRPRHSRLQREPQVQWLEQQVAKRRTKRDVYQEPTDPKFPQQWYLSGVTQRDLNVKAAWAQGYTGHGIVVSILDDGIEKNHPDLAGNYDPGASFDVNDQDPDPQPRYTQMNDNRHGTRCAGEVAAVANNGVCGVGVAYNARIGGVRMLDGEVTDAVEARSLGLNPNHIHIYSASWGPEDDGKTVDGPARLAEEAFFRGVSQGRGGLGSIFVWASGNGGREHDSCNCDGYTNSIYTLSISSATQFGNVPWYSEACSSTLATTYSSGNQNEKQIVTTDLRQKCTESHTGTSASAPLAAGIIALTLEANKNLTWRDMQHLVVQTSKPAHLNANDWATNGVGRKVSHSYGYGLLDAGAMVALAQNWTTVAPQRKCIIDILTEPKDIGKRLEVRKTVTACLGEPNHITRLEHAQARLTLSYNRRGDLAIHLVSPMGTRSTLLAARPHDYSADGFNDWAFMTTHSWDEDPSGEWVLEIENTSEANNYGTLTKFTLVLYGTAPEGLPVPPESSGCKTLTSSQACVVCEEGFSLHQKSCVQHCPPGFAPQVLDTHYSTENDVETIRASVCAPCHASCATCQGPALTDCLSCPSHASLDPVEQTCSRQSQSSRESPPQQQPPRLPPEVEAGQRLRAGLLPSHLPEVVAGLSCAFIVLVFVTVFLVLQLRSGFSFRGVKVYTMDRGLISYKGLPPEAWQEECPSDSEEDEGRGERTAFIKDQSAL
Summary of the method: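 Fluorogenic cleavage of BOC-RVRR-AMC (2 microM final, Km ~15 µM) was monitored (ex 340, em 450 nm) at 37C after 15 min RT preincubation of 5 nM furin with compounds in HEPES pH 7.0 buffer with CaCl2 and Triton X-100. Percent inhibition was fitted to a 4-parameter Hill curve.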

| Compound | Potency |
| --- | --- |
| CCN(C(C)=O)c1cccc(-c2ccnc3c(C#N)cnn23)c1 | 24.1 µM (active) |
| N[C@@H](Cc1ccc(Oc2cc(I)c(O)c(I)c2)c(I)c1)C(=O)O | 30.4 µM (active) |
| Cc1ccc(-c2nc3ccc(C)cn3c2CC(=O)N(C)C)cc1 | 8.55 µM (active) |
| O=c1oc2ccccc2c(O)c1C(CC(O)c1ccc(-c2ccc(Br)cc2)cc1)c1ccccc1 (stereo unspecified) | 26.4 µM (active) |

— PubChem BioAssay (NCATS)
